# Laboratory results as given in PubChem BioAssay (NCATS).
# Values without a mark were called inactive. Results filed as inconclusive are left out. Some of the results follow. The source made the active and inactive calls. Unless noted, the call rests on the fitted dose curve; in most records, active means well fitted curve in the direction sought with a large enough effect; inconclusive means small, poorly fitted or top-dose-only effect, or another doubt; inactive means no such curve, though single readings can be large; an effect the other way counts as inactive or inconclusive. Numbered stars: 1 amine (or outer) side, 2 acyl side, 3 side chain; on linkers, the order of the positions; unused ones are H or OH. Bridge positions count the residues as written; N and C are the ends. Square brackets hold non-standard residues; d marks the D form. Peptide text beside a SMILES is read from it. * marks the point of attachment. ξ: configuration not given here. ΔAla(Z-3-ureido) = NC(=O)N/C=C(\N)C(=O)O; X3 = NC1=NCCC(C(N[*:1])C(=O)[*:2])N1; ξβ3hOrn = NCCCC(N)CC(=O)*; Dap = NC[CH](N)C(=O)O
# What was measured:
# [1] = molecular target: Tumor susceptibility gene 101 protein (Homo sapiens) (UniProt Q99816); assay: qHTS Assay for Iinhibitors of HIV-1 Budding by Blocking the Interaction of PTAP/TSG101: Hit Validation (AID 651600); further: nearly all actives have a fitted effect of over 70% in size; further: potency means the concentration at half of the fitted maximal effect
# Sequence of Tumor susceptibility gene 101 protein (Homo sapiens) (Q99816 whole entry, looked up, the tested form may be a part): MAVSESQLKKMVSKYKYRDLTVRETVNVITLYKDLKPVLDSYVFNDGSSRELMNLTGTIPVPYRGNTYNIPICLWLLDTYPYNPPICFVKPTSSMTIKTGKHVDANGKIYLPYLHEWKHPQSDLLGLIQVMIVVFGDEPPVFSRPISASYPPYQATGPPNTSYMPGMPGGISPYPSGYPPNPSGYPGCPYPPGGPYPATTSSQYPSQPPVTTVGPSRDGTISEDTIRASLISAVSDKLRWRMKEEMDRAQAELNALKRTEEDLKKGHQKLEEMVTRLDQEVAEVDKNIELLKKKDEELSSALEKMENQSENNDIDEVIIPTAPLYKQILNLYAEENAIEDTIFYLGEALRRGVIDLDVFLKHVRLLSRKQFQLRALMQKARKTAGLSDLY
# Method in brief: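 FITC-PTAP peptide (50 nM final) binding to Tsg101 binding domain (10 uM final) was measured by polarization after 20 min at r.t. with compounds, in 10 mM HEPES pH 7.5 buffer with 0.15 M NaCl and 0.01% Tween 20.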
# [2] = S16 Schwann cell PMP22 intronic element firefly luciferase assay (AID 624032); further: nearly all actives have a fitted effect of over 30% in size; further: potency means the concentration at half of the fitted maximal effect
# Method in brief: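 Rat S16 Schwann cells stably carrying a PMP22 intronic element-driven Fluc reporter were seeded overnight, then exposed to compounds for 24 h at 37 °C. Luminescence was normalized to PTC124 (positive control) and DMSO (0% activity).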
# [3] = molecular target: Luciferin 4-monooxygenase (Photinus pyralis) (UniProt P08659); assay: Biochemical firefly luciferase enzyme assay for NPC (AID 624030); further: nearly all actives have a fitted effect of over 70% in size; further: potency means the concentration at half of the fitted maximal effect
# Sequence of Luciferin 4-monooxygenase (Photinus pyralis) (P08659 whole entry, looked up): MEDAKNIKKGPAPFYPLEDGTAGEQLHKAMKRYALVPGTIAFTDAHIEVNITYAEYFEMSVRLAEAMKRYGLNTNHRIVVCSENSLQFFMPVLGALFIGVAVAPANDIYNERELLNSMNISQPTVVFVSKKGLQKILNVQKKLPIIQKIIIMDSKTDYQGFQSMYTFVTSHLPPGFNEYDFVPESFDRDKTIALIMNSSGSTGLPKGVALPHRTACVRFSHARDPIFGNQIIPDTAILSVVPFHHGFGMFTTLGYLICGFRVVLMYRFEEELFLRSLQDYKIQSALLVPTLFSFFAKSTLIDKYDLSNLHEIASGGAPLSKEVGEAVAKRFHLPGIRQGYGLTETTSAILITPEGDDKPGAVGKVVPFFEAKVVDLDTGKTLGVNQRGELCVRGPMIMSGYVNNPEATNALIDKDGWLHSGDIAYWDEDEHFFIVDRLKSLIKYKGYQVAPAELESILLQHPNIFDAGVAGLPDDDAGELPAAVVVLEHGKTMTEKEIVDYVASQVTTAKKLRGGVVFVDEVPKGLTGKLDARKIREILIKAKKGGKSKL
# Method in brief: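 Counter-screen for direct inhibition of the luciferase enzyme by approved-drug library compounds, run at 10 nM enzyme in 50 mM Tris acetate (final). Luminescence was read within 5 min of enzyme-buffer addition and normalized to PTC124 versus DMSO (0%).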
# [4] = molecular target: ATPase family AAA domain-containing protein 5 (Homo sapiens) (UniProt Q96QE3); assay: HTS assay for small molecules that inhibit ELG1-dependent DNA repair in human embryonic kidney (HEK293T) cells expressing luciferase-tagged ELG1: Hit Confirmation (AID 624248); conditions: HEK293T ELG1-luciferase levels, luminescence; cells co-treated with 5-fluorouridine; further: potency means the concentration at half of the fitted maximal effect; nearly all actives have a fitted effect of over 55% in size
# Sequence of ATPase family AAA domain-containing protein 5 (Homo sapiens) (Q96QE3 whole entry, looked up, the tested form may be a part): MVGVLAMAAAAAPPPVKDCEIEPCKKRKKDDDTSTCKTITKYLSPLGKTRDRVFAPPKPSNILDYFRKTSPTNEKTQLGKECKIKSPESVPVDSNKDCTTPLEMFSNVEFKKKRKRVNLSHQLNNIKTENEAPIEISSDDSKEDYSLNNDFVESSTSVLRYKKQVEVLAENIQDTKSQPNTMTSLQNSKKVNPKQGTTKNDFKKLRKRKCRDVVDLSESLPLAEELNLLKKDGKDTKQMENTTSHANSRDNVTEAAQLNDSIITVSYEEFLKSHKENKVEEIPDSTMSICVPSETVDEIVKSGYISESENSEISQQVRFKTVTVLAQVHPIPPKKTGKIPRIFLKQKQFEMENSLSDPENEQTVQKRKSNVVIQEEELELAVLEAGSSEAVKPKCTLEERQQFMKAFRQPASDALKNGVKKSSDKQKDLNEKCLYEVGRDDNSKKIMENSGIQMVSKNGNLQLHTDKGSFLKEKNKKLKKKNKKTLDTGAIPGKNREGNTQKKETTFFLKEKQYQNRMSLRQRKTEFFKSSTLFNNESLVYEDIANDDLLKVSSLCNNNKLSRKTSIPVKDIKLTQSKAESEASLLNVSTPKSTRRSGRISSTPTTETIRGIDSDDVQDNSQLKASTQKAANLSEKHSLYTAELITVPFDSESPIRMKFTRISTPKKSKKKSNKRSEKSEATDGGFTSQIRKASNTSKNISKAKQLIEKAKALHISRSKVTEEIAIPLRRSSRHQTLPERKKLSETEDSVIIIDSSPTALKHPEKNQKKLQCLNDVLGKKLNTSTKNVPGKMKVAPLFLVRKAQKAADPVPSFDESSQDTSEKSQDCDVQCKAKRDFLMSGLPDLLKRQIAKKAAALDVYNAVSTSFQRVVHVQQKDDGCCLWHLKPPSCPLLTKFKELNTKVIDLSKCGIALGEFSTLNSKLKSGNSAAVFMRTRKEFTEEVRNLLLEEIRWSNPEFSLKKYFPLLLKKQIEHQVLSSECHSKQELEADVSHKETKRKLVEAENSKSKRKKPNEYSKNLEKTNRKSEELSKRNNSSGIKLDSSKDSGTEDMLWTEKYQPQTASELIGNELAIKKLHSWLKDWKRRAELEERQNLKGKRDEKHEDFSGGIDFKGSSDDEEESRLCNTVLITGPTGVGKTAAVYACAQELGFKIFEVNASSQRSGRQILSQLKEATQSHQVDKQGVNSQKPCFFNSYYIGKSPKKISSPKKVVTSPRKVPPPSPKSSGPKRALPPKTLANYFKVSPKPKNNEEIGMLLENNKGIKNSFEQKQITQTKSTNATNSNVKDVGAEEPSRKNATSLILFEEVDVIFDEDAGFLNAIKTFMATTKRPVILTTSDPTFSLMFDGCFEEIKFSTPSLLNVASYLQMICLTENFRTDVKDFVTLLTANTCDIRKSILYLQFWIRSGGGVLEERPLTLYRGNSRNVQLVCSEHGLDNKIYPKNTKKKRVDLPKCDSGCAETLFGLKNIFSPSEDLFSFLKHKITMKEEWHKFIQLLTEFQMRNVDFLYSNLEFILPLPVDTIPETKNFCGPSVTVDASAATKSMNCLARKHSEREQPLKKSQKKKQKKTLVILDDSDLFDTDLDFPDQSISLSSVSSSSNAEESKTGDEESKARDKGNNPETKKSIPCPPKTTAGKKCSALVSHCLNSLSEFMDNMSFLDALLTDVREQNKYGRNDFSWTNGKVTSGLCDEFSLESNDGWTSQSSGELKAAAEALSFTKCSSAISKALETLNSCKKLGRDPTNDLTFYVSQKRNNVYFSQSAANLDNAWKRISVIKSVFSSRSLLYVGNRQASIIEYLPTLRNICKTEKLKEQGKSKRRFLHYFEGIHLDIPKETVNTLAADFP
# Method in brief: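 Cells (2,000/well) received 5-Fluorouridine plus pin-transferred compound or DMSO and were incubated 16 hr at 37 °C, 5% CO2. Luciferase activity was read by ONE-Glo luminescence after 30 min at room temperature; inhibitors suppress the signal.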
# [5] = molecular target: ATPase family AAA domain-containing protein 5 (Homo sapiens) (UniProt Q96QE3); assay: qHTS screen for small molecules that inhibit ELG1-dependent DNA repair in human embryonic kidney (HEK293T) cells expressing luciferase-tagged ELG1: Hit Confirmation using MMS Stimulated ELG1 (AID 624249); conditions: HEK293T luciferase-tagged ELG1 level; further: potency means the concentration at half of the fitted maximal effect; nearly all actives have a fitted effect of over 60% in size
# Method in brief: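 Luminescence from luciferase-tagged ELG1 measured 16 h after pin-tool compound transfer into HEK293T cells stimulated with 10 µM MMS (final). Compounds lowering luciferase signal counted as inhibitors of ELG1 response.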
# [6] = qHTS screen for small molecules that inhibit ELG1-dependent DNA repair: Hit Confirmation with MMS Viability (AID 624251); conditions: Cell viability with MMS;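 further: ELG1-luc HEK293T cells co-treated with 10 µM MMS; potency means the concentration at half of the fitted maximal effect; viability read 16 h after compound addition; nearly all actives have a fitted effect of over 60% in size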
# Method in brief: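 Sixteen hours of compound exposure with MMS at 10 µM final preceded a CellTiter-Glo viability readout in ELG1-luciferase HEK293T cells, which were dosed about 5 h after seeding.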
# [7] = molecular target: Luciferin 4-monooxygenase (Photinus pyralis) (UniProt P08659); assay: qHTS screen for small molecules that inhibit ELG1-dependent DNA repair: Hit Confirmation in Biochemical Luciferin Assay (AID 624253)
# Method in brief: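 Cell-free hit confirmation using firefly luciferase; light output measured by CCD imaging.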
# [8] = S16 Schwann cell PMP22 intronic element beta-lactamase assay (AID 624044; calls by dose curve; further: potency means the concentration at half of the fitted maximal effect; nearly all actives have a fitted effect of over 15% in size); conditions: S16 rat Schwann cells, PMP22 element beta-lactamase FRET, 24 h; ratio activity, negative = inhibition: at 38.3 µM (top of the series)
# Method in brief: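 Beta-lactamase reporter under a PMP22 intronic regulatory element in stable S16 rat Schwann cells; 24 h compound exposure. 460 nm blue signal normalized between DMSO (0%) and potassium clavulanate, with 535 nm FRET tracking viability; curves classed by r2 and response.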
# [9] = qHTS Assay for Identifying Gametocytocidal Compounds (AID 743244); further: potency means the concentration at half of the fitted maximal effect; conditions: P. falciparum 3D7 stage III-V gametocytes, alamarBlue, 72 h; max response: stronger effect = lower value
# Method in brief: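 Stage III-V P. falciparum 3D7 gametocytes, 20,000 per well, were exposed to compounds for 72 h at 37C, 5% CO2. AlamarBlue was then added for 24 h and viability was read as fluorescence at Ex 525/Em 598 nm.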
# [10] = molecular target: Tyrosine-protein kinase Yes (Homo sapiens) (UniProt P07947); assay: qHTS for small molecule inhibitors of Yes1 kinase: Primary Screen (AID 686947); conditions: Yes1 kinase biochemical qHTS inhibition; further: potency means the concentration at half of the fitted maximal effect; nearly all actives have a fitted effect of over 60% in size
# Sequence of Tyrosine-protein kinase Yes (Homo sapiens) (P07947 whole entry, looked up): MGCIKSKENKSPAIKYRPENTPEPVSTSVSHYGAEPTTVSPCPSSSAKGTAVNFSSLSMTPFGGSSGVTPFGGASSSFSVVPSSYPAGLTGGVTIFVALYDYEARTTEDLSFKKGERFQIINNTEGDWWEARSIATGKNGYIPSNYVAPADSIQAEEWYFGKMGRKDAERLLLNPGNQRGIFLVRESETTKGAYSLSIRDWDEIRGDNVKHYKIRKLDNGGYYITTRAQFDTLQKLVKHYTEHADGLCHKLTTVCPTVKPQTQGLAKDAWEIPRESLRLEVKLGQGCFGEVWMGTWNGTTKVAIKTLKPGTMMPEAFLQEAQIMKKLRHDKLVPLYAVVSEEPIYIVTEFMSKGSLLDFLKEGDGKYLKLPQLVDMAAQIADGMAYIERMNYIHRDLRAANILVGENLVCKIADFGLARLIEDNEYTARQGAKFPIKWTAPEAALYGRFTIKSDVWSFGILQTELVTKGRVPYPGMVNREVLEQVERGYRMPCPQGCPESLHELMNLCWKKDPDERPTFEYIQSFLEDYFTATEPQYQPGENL
# Method in brief: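 In this qHTS format, inhibition is expressed relative to DMSO controls with enzyme (maximum) and without enzyme (minimum). The 60 min room-temperature reaction uses 0.1 mM ATP, with ADP detected by luminescence.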
# [11] = molecular target: Cytochrome P450 3A4 (Homo sapiens) (UniProt P08684); assay: qHTS Assay for Activators of Cytochrome P450 3A4 (AID 885); further: nearly all actives have a fitted effect of over 65% in size
# Sequence of Cytochrome P450 3A4 (Homo sapiens) (P08684 whole entry, looked up): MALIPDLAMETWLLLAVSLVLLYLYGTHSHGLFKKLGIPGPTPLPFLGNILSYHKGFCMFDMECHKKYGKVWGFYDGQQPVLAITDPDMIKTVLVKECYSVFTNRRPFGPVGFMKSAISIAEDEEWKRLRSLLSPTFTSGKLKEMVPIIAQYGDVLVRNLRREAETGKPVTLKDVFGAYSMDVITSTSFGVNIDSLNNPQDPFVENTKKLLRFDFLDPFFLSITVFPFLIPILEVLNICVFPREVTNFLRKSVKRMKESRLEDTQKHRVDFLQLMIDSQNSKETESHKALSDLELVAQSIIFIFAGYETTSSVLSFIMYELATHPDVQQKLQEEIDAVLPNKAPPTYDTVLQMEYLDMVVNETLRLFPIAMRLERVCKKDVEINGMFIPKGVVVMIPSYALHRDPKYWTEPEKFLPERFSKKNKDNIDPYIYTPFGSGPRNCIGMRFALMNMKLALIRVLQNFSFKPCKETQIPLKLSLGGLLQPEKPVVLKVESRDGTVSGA
# Method in brief: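 Using 20nM recombinant human CYP3A4 in potassium phosphate (200mM), substrate Luciferin-PPXE at 25uM, luminescent luciferin detection followed a 60-min RT NADPH reaction; data scaled to 57 uM ketoconazole.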
# [12] = qHTS assay for environmental chemicals that activate the Aryl hydrocarbon Receptor (AhR) signaling pathway (AID 651777); conditions: 1A2-DRE human hepatoma cells, luciferase, 24 h; activation: stronger effect = higher value; further: potency means the concentration at half of the fitted maximal effect; nearly all actives have a fitted effect of over 15% in size
# Method in brief: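 Measured luciferase activity, read 30 min after One-Glo addition at room temperature, from human hepatoma cells bearing a dioxin response element–CYP1A2 promoter reporter and exposed to compound for 24 hr at 37 C.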
# [13] = S16 Schwann cell viability assay (CellTiter-Glo assay) (AID 624031); further: potency means the concentration at half of the fitted maximal effect; nearly all actives have a fitted effect of over 70% in size
# Method in brief: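 Rat S16 Schwann cells without reporter constructs received compound or DMSO for 24 h at 37 °C under 5% CO2. Cellular ATP was then quantified by CellTiter-Glo luminescence, with vehicle wells defined as 0% activity and cell-free wells as reference.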
smiles,measurement,setting,value
CCOC(=O)c1c(/N=C/c2c(O)n(-c3ccccc3F)c(=S)[nH]c2=O)sc2c1CCCC2,Potency,[1],16.3 µM (active)
CCCCCCCCCCCCCCCCCC[N+](C)(C)CCC[Si](OC)(OC)OC,Potency,[2],0.572 µM (active)
CC(=O)NC1[C@H]([C@H](O)[C@H](O)CO)OC(C(=O)O)=C[C@H]1N=C(N)N (stereo not given in full),Potency,[2],inactive
NCCCC(N)CC(=O)NCC1NC(=O)C(CO)NC(=O)C(N)CNC(=O)C(C2CCN=C(N)N2)NC(=O)/C(=C/NC(N)=O)NC1=O (stereo not drawn) (H-[Dap]S[Dap](ξβ3hOrn)[ΔAla(Z-3-ureido)][X3]; lactam 1-C; configuration not given here),Potency,[2],inactive
Oc1ccc2c3c1OC1C(O)C=CC4[C@@H](C2)NCC[C@]314 (stereo not given in full),Potency,[3],inactive
N#CCN1CCN(c2ccc(C(F)(F)F)cc2)CC1,Potency,[1],inactive
C[C@]12CCC3[C@@H](CCC4=CC(=O)CC[C@@]43C)C1CCC2OC(=O)CCc1ccccc1 (stereo not given in full),Potency,[3],inactive
C[C@@H]1C[C@H]2CC[C@H](O2)[C@H](C)C(=O)O[C@@H](C)C[C@@H]2CC[C@@H](O2)[C@@H](C)C(=O)O[C@H](C)C[C@H]2CC[C@H](O2)[C@H](C)C(=O)O[C@@H](C)C[C@@H]2CC[C@@H](O2)[C@@H](C)C(=O)O1,Potency,[4],14.1 µM (active)
same,Potency,[5],0.0889 µM (active)
same,Potency,[6],0.0997 µM (active)
same,outcome,[7],inactive
COc1ccc(N2C(=O)NC(=O)/C(=C\c3cn(C)c4ccccc34)C2=O)cc1,Potency,[1],inactive
Cc1cc(N2CCCC2)ccc1C=C(C#N)C#N,Potency,[1],inactive
O=C1OC(c2cc(I)c(O)c(I)c2)(c2cc(I)c(O)c(I)c2)c2ccccc21,Potency,[3],32.2 µM (active)
C[C@]12O[C@H](C[C@]1(O)CO)n1c3ccccc3c3c4c(c5c6ccccc6n2c5c31)CNC4=O,Potency,[8],7.07 µM (active)
same,Potency,[9],2.51 µM (active)
COc1cc(O)c2c(c1)/C=C/C[C@H](O)[C@H](O)C(=O)/C=C\C[C@H](C)OC2=O,Potency,[10],2.44 µM (active)
Cc1ncc(C[n+]2csc(CCOP(=O)(O)O)c2C)c(N)n1,Potency,[2],7.21 µM (active)
CNC[C@H](O)c1ccc(OC(=O)C(C)(C)C)c(OC(=O)C(C)(C)C)c1,Potency,[11],inactive
same,Potency,[2],0.0098 µM (active)
C[C@]12C=CC(=O)N[C@@H]1CC[C@@H]1C2CC[C@]2(C)C(C(=O)Nc3cc(C(F)(F)F)ccc3C(F)(F)F)CC[C@@H]12 (stereo not given in full),Potency,[2],16.1 µM (active)
Nc1ccc2c3c(cccc13)-c1ccccc1-2,Potency,[1],9.19 µM (active)
Cc1c2ccccc2c(C)c2c1ccc1ccccc12,Potency,[11],inactive
same,Potency,[12],25.1 µM (active)
CN1Cc2c(c(C#N)c(N)n(C)c2=S)CC1(C)C,Potency,[1],32.6 µM (active)
COc1cccc2c1C(=O)c1c(O)c3c(c(O)c1C2=O)CC(O)(C(C)=NO)CC3OC1CC(N)C(O)C(C)O1 (stereo not given),Potency,[1],10.3 µM (active)
COc1cc(-c2ccc(-[n+]3nc(-c4ccccc4)nn3-c3ccc([N+](=O)[O-])cc3)c(OC)c2)ccc1-[n+]1nc(-c2ccccc2)nn1-c1ccc([N+](=O)[O-])cc1,Potency,[13],28.7 µM (active)
same,Potency,[2],14.4 µM (active)
same,Potency,[8],25.1 µM (active)
same,Potency,[9],5.62 µM (active)
